The values that follow come from PubChem BioAssay (NCI).

The panel holds about 83,000 compounds, 20% with a hit somewhere; the sample as a whole holds those more often.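 Interpretation: 100, growth as untreated; towards 0, rising growth inhibition; 0, no net growth; 0 to -100, cell death. Compounds scoring below 10 were considered active.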 A number with no mark means an inactive call. Active and inactive are the calls of the source.

Some test systems named below: HCT-15 colon; HT29 colon; SNB-75 CNS; SNB-19 CNS; U251 CNS; SK-MEL-5 melanoma; UACC-62 melanoma; LOX IMVI melanoma; SK-MEL-28 melanoma; SK-MEL-2 melanoma; EKVX NSCLC; SN12C renal; UO-31 renal; TK-10 renal; ACHN renal; CAKI-1 renal; A498 renal; CCRF-CEM leukemia; MOLT-4 leukemia; PC-3 prostate.
What all share (assay): NCI-60 one-dose screen, 48 h (100 = growth as untreated, 0 = no growth, -100 = all killed)
Conditions in all cases: 10 µM unless noted

`O=C(O)[C@@H]1c2ccccc2-c2ccccc2[C@H]1C(=O)O`: the growth in the assay with HCT-15 colon was 101%; with HT29 colon, 102%; in the assay with SNB-75 CNS, 93.3%; with SNB-19 CNS, 100%; with U251 CNS, 106%; with SK-MEL-5 melanoma, 110%. For the same molecule, the growth was 96% in the assay on UACC-62 melanoma; 99.3% in the assay on LOX IMVI melanoma; 102% with SK-MEL-28 melanoma; 123% in the assay on SK-MEL-2 melanoma; 100% in the assay with EKVX NSCLC; 99.6% with SN12C renal. The growth in the assay on UO-31 renal was 66.3%; with TK-10 renal it was 105%; in the assay on ACHN renal, 98.7%; in the assay with CAKI-1 renal, 96.5%; in the assay with A498 renal, 96.6%; with CCRF-CEM leukemia, 87.1%. Further, the growth in the assay on MOLT-4 leukemia was 107%.
In the case of `O=C(O)c1[nH]c(=O)[nH]c(=O)c1[N+](=O)[O-]`, the growth was 98.8% with HCT-15 colon; 129% in the assay with HT29 colon; 93.4% in the assay with SNB-75 CNS; 110% with SNB-19 CNS; 104% in the assay on U251 CNS; 110% with SK-MEL-5 melanoma. Further, the growth in the assay on UACC-62 melanoma was 106%; in the assay on LOX IMVI melanoma, 105%; with SK-MEL-28 melanoma, 121%; in the assay on SK-MEL-2 melanoma it was 158%; with EKVX NSCLC, 119%; with SN12C renal, 108%. Moreover, the growth with UO-31 renal was 96.3%; in the assay on TK-10 renal, 119%; with ACHN renal, 102%; in the assay with CAKI-1 renal it was 95.2%; in the assay with A498 renal it was 118%; with CCRF-CEM leukemia, 113%. In addition, the growth in the assay with MOLT-4 leukemia was 77.4%.
For the molecule `CCN1CCN(c2cc(C(=O)Nc3nc(-c4cc(OC)c(OC)c(OC)c4)cs3)cc(C(F)(F)F)c2)CC1`, the growth in the assay on HCT-15 colon was 36.4%; in the assay with HT29 colon, 18.3%; in the assay on SNB-75 CNS, 57%; in the assay on SNB-19 CNS, 80.7%; in the assay with U251 CNS, 60.9%; in the assay on SK-MEL-5 melanoma, 53.7%. Further, the growth in the assay with UACC-62 melanoma is 75.4%; with LOX IMVI melanoma it was 38.6%; in the assay on SK-MEL-28 melanoma, 51.8%; in the assay on SK-MEL-2 melanoma it was 81.4%; with EKVX NSCLC, 64.9%; in the assay with SN12C renal it was 71.8%. Moreover, the growth is 37% in the assay on UO-31 renal; 82.4% with TK-10 renal; 73.2% in the assay with ACHN renal; 84% in the assay on CAKI-1 renal; 73.5% with A498 renal; 59% in the assay with CCRF-CEM leukemia. In the assay on MOLT-4 leukemia, the growth was 43.9%.
On to `CSc1nnc(-c2cnn3c2NC(c2ccccc2)C3)n1-c1ccc(C(F)(F)F)cc1` (stereo unspecified), for which the growth with HCT-15 colon is 35.1%; in the assay with HT29 colon it was 28.4%; with SNB-75 CNS, 66.7%; in the assay with SNB-19 CNS, 66.9%; with U251 CNS, 58%; in the assay with SK-MEL-5 melanoma, 31.3%. The growth in the assay on UACC-62 melanoma was 40.3%; in the assay with LOX IMVI melanoma, 61.3%; with SK-MEL-28 melanoma, 71.7%; with SK-MEL-2 melanoma it was 50.2%; in the assay on EKVX NSCLC it was 56%; in the assay on SN12C renal, 78.5%. For the same molecule, the growth in the assay on UO-31 renal was 53.7%; in the assay with TK-10 renal it was 70.6%; in the assay with ACHN renal it was 52.3%; with CAKI-1 renal it was 32%; with A498 renal, 46.8%; in the assay with CCRF-CEM leukemia, 48%. For the same molecule, the growth with MOLT-4 leukemia was 41.9%.
Consider `OCCOCCN(Cc1ccccn1)Cc1cc(I)cc(I)c1O`, for which the growth in the assay on HCT-15 colon is 24.2%; in the assay on HT29 colon, 98.5%; in the assay with SNB-75 CNS, 99.9%; in the assay with SNB-19 CNS, 94.7%; in the assay on U251 CNS it was 83.5%; in the assay with SK-MEL-5 melanoma, 93.9%. The growth in the assay with UACC-62 melanoma is 94.8%; in the assay with LOX IMVI melanoma it was 62.3%; in the assay on SK-MEL-28 melanoma, 95.4%; with SK-MEL-2 melanoma, 87.1%; with EKVX NSCLC it was 87.7%; in the assay on SN12C renal it was 89.8%. The growth is 42.9% with UO-31 renal; 58.9% in the assay with TK-10 renal; 41.2% in the assay on ACHN renal; 23.7% in the assay on CAKI-1 renal; 89.9% with A498 renal; 81.9% in the assay with CCRF-CEM leukemia. For the same molecule, the growth in the assay with MOLT-4 leukemia was 86.2%.
For `CN1CCN(C(=O)OCc2ccc3c(Cl)cc(Cl)c(O)c3n2)CC1`, the growth in the assay with HCT-15 colon is 22.8%; with HT29 colon, 103%; in the assay with SNB-75 CNS, 70.7%; with SNB-19 CNS it was 53.3%; with U251 CNS, 36.6%; in the assay on SK-MEL-5 melanoma, 49.6%. Also, the growth was 60% in the assay with UACC-62 melanoma; 49.3% in the assay on LOX IMVI melanoma; 67.1% in the assay on SK-MEL-28 melanoma; 76% in the assay on SK-MEL-2 melanoma; 79.7% in the assay with EKVX NSCLC; 56.9% with SN12C renal. In addition, the growth is 34% in the assay with UO-31 renal; 105% in the assay with TK-10 renal; 45% in the assay with ACHN renal; 55.1% with CAKI-1 renal; 106% with A498 renal; 40.5% in the assay with CCRF-CEM leukemia. In addition, the growth in the assay with MOLT-4 leukemia is 8.31% (active).
Take `COc1ccc(/C(C)=C(/c2ccc(OCCCN(C)C)cc2)c2ccc(OC(=O)Cc3ccccc3)cc2)cc1`: the growth with HCT-15 colon is 54.6%; with HT29 colon, 7.51% (active); in the assay with SNB-75 CNS it was 79%; in the assay on SNB-19 CNS, 90%; in the assay with U251 CNS, 55.1%; in the assay with SK-MEL-5 melanoma, 79.5%. Besides, the growth in the assay on UACC-62 melanoma is 70.2%; in the assay with LOX IMVI melanoma, -5.23% (active); in the assay with SK-MEL-28 melanoma, 70.8%; with SK-MEL-2 melanoma, 91%; in the assay with EKVX NSCLC, 65.8%; with SN12C renal it was 82.4%. Further, the growth in the assay with UO-31 renal was 53.4%; in the assay with TK-10 renal, 95.2%; with ACHN renal it was 87.2%; with CAKI-1 renal, 92.9%; in the assay on A498 renal it was 83.1%; in the assay with CCRF-CEM leukemia, 65%. Moreover, the growth with MOLT-4 leukemia was 47.5%.
As for `N#Cc1cnc(NCCc2ccncc2)nc1-n1cnc2ccccc21`, the growth in the assay with HCT-15 colon was 36.8%; with HT29 colon, 49%; with SNB-75 CNS it was 82.6%; in the assay with SNB-19 CNS it was 94.7%; in the assay with U251 CNS it was 58.7%; with PC-3 prostate it was 64.1%. Also, the growth was 79.8% in the assay with SK-MEL-5 melanoma; 48.5% in the assay with UACC-62 melanoma; 34.6% with SK-MEL-2 melanoma; 72.6% with EKVX NSCLC; 65.1% with SN12C renal; 33.3% in the assay with UO-31 renal. The growth was 20.4% with TK-10 renal; 26.1% with ACHN renal; 8.54% (active) with CAKI-1 renal; 29.6% in the assay with A498 renal; 77.2% in the assay with CCRF-CEM leukemia; 47.3% in the assay on MOLT-4 leukemia.
